Hit rate of the full screen: of about 340,000 compounds, about 2,100 (0.62%) were called active.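 Rule for the calls: active = first-screen hits whose inhibition reached a set limit at any dose in the follow-up dose series; inconclusive = inhibition above the set first-screen limit but never retested; inactive = the rest.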 A selection follows. Entries with a potency or affinity are not part of this list.
biological target: Rac GTPase-activating protein 1 (Homo sapiens) (UniProt Q9H0H5); experiment: MgcRacGAP GTPase-activating activity inhibitors, confirmation, biochemical, ADP Hunter fluorescence, primary and confirmatory (AID 624330); conditions: MgcRacGAP-stimulated Rac1 GTP hydrolysis, at 30 µM, hits give high values, GST-tagged Rac1 F28L mutant substrate;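 note: fluorescence reports GDP produced by GAP-driven GTP hydrolysis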
Sequence (Q9H0H5 whole entry, looked up): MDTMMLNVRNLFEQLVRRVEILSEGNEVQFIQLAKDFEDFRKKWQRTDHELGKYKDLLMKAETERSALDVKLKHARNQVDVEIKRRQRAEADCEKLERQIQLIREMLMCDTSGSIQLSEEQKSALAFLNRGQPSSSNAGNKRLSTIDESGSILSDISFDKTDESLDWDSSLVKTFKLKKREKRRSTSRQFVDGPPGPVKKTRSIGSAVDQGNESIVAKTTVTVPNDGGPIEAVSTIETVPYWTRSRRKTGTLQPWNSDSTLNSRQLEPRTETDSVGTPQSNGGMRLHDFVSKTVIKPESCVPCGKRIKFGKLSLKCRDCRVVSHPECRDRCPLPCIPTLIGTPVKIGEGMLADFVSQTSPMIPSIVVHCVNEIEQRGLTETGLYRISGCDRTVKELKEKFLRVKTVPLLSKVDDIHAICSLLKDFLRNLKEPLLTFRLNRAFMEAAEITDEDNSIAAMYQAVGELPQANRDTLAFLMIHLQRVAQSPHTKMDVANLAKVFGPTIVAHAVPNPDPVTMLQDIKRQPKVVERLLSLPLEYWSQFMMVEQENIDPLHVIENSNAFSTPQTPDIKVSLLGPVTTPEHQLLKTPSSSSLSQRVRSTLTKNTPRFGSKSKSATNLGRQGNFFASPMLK

inhibition, inactive:
NC(=S)Cc1ccccc1Cl 8.51%
O=C(O)c1ccc(O)cc1O 6.35%
OC(CCN1CCCCC1)(c1ccccc1)C1C[C@@H]2C=C[C@H]1C2 (some centres not stated) 0.59%
CCCCn1c(=O)c(CCC(=O)O)nc2ccccc21 -3.87%
CCc1cc2c(=O)c(-c3nc4ccccc4n3C)c(COCC(=O)O)oc2cc1O 3.02%
CCN(CC)Cc1c(O)ccc2cc(-c3nc4ccccc4n3C)c(=O)oc12 2.29%
CCc1cc(-c2n[nH]c(C)c2-c2nc3ccccc3n2C)c(O)c(CN2CCN(C)CC2)c1O 1.55%
CCOC(=O)C1CCCN(C(=O)c2ccccc2[N+](=O)[O-])C1 (configuration not stated) 3.25%
CCCCC/C=C/C1=CC(=O)C[C@H](c2ccc3c(c2)OCO3)C1 5.09%
CN(Cc1ccno1)Cc1cn(Cc2ccccc2)nc1-c1ccc2c(c1)OCO2 9.52%
COc1ccc(CCNC(=O)COC(=O)C2COc3ccccc3O2)cc1 (configuration not stated) 2.96%
CC(=O)N1CCN(S(=O)(=O)c2cccc(C(=O)NCCc3ccc(Cl)cc3)c2)CC1 5.57%
CCOc1ccc(Oc2ccccc2NC(=O)C2=COCCO2)cc1 -5.82%
OCCCNCc1cccc2ccccc12 -2.77%
OCCCNc1c2ccccc2nc2ccccc12 9.86%
COCCCNC(=O)C[C@H]1C[C@H](C(=O)N(C(C)C)C(C)C)[C@@]2(C)c3[nH]c4ccc(Cl)cc4c3CCN2C1=O 4.5%
Cc1ccc(S(=O)(=O)NNC(=O)CCC(=O)Nc2ccccc2Cl)cc1 7.64%
C(/CCc1ccccc1)=N\n1cnnc1 8.49%
O=C1C(=Cc2ccco2)C(=O)c2ccccc21 12.3%
Cc1ccc(C(=O)O)cc1-c1ccc(C=C2C(=O)c3ccccc3C2=O)o1 12.9%
CCN(CC)c1ccc(C(=O)O)cc1 -7.19%
O=C(O)c1ccc2c(c1)C(=O)N(Cc1ccco1)C2=O -0.17%
O=C(O)c1ccc2c(c1)C(=O)/C(=C/c1ccccc1)C2=O 31.4%
Cc1ccc(C=C2C(=O)c3ccccc3C2=O)o1 8.39%
O=C(CN(Cc1ccccc1)C(=O)c1csnn1)NCc1ccc2c(c1)OCO2 -2.73%
CCOc1ncccc1C(=O)OCCCC(=O)c1ccc(Br)cc1 2.15%
COc1ccc(-n2c(-c3ccc(Cl)cc3Cl)n[nH]c2=S)c(OC)c1 -9.67%
COc1cccc(NC(=S)N(CCc2c(C)[nH]c3ccccc23)Cc2cccs2)c1 6.48%
COc1ccc(C(=O)Nc2ccc(C(=O)Nc3nccs3)cc2)cc1[N+](=O)[O-] 10%
CC1=Nc2cccc3cccc(c23)N1 -4.86%
Fc1ccc(C2=Nc3cccc4cccc(c34)N2)cc1 16.5%
O=C(Nc1ccccc1)NC1(C(=O)N2CCC(O)CC2)CCCCC1 5.54%
CCOC(=O)C1CCCN(C(=O)C2CCN(C(=O)Nc3ccccc3)CC2)C1 (configuration not stated) 4.05%
OC1CCN(C(=S)Nc2ccc(Oc3ccccc3)cc2)CC1 -10.8%
CCOC(=O)C1CCCN(C(=O)Nc2ccccc2)C1 (configuration not stated) 0.14%
CCCOCC(O)CCc1n[nH]c(=S)n1-c1ccccc1 (configuration not stated) -1.65%
Cc1ccc(C(=O)COc2ccc3ccc(=O)oc3c2)cc1 8.86%
Cc1cc(C)n(C(=O)c2ccc(NC(=O)C3COc4ccccc4O3)cc2)n1 (configuration not stated) -9.3%
CC(C)c1onc(C(=O)N2CCN(Cc3ccccc3)CC2)c1[N+](=O)[O-] -1.76%
Nc1nc(SCc2ccccc2)c2[nH]cnc2n1 5.48%
CNc1ncnc(Sc2nc(N)nc3nc[nH]c23)c1[N+](=O)[O-] -4.52%
COC(=O)c1ccc(C(=O)OC)c(NC(=O)COC(=O)c2ccc(OC)c(OC)c2OC)c1 -0.19%
COc1ccc(/C=N/Nc2ccc(C(=O)O)cc2)c(OC)c1OC 5.84%
COC(=O)c1ccc2nc(C)c(C)nc2c1 2.34%
COC(=O)c1ccc(/C=C/C(=O)O)cc1 14.6%
COC(=O)c1ccc2c(c1)C(=O)/C(=C/c1ccc(O)cc1)O2 30.8%
C[N+]1=C(/C=C/Nc2ccccc2Cl)C(C)(C)c2ccccc21 -5.94%
COC(=O)c1cn(Cc2ccccn2)c(=O)c2ccccc12 1.41%
O=C(Nc1ccc(N2CCN(C(=O)c3ccccc3)CC2)cc1)c1cccnc1 4.32%
CCn1cc(C(=O)OCC(=O)Nc2ccc(C(C)C)cc2)c(=O)c2ccc(C)nc21 3.76%
CC(Sc1nnnn1-c1ccc(O)cc1)C(=O)NNC(=O)c1ccc(F)cc1 (configuration not stated) 2.11%
O=C(NCCN1C(=O)S/C(=C/c2ccccc2)C1=O)C1CC(=O)N(Cc2ccccc2)C1 (configuration not stated) 7.02%
Cc1c(C)n(CC(O)CNCCO)c2ccccc12 (configuration not stated) 18.2%
Cc1c(C)n(CC(O)CNc2ccccc2)c2ccccc12 (configuration not stated) 20.8%
CN1CC(=O)N/C1=N\C(=O)Nc1ccc2c(c1)N(C)C(=O)CS2 2.74%
COc1cc(/C=C/C(=O)OCC(=O)NC(=O)NC(C)C)cc(OC)c1OC 6.89%
COc1cc(/C=C/C(=O)OCC(=O)NC(=O)NC(C)(C)C)cc(OC)c1OC 8.1%
COc1cc(/C=C/C(=O)OCC(=O)NC(=O)NC(C)C)ccc1OCC#N 0.8%
COc1ccc(/C=C/C(=O)OCC(=O)NC(=O)NC(C)(C)C)cc1 2.69%
O=C1c2ccccc2NC(c2ccc([N+](=O)[O-])cc2)N1O (configuration not stated) 4.29%
O=S(=O)(Nc1cccc(S(=O)(=O)N2CCOCC2)c1)c1ccc(Cl)s1 -0.61%
CCc1nc2sccc2c(=O)n1N -1.25%
O=C(CNC(=O)c1ccccc1)NCCc1ccc(O)c(O)c1 10.9%
COc1ccc(CNCc2ccncc2)c(OC)c1 5.34%
CCN(Cc1ccncc1)Cc1cn[nH]c1-c1ccc(OC)cc1F -2.02%
CCN(Cc1ccccc1)Cc1ccc(OCc2ccccc2)c(OC)c1 10.8%
CCN(Cc1ccncc1)Cc1ccc(Br)cc1 28%
COc1ccc(NC(=O)C2CCN(S(=O)(=O)c3c(C)noc3C)CC2)cc1 8.66%
Cc1cc(C)n2nc(CC(=O)NNC(=O)COc3cccc(C)c3C)nc2n1 -3.96%
CCCCOCCCNC(=O)c1ccc(OC)cc1 4.46%
Cc1cc(Cl)ccc1N(CC(=O)N(C)Cc1ccccc1)S(C)(=O)=O 18.6%
CCC(SC1=N/C(=C/c2ccccc2OC)C(=O)N1c1ccccc1)C(=O)Nc1cc(C)on1 (configuration not stated) 12.8%
O=c1[nH]c(SCc2ccccc2)nc2c1cnn2-c1ccc(F)cc1 14%
Cc1cc(C)n2nc(C(=O)OCC(=O)N(C)CC(=O)Nc3ccccc3Cl)nc2n1 1.5%
CC(C)CO/C(=N/S(=O)(=O)c1ccccc1)c1ccccc1 5.75%
CS/C(=N\S(=O)(=O)c1ccccc1)c1ccccc1 5.35%
O=C(N/N=C\c1cccnc1)C1c2ccccc2Oc2ccccc21 3.36%
COc1cc(/C=N/NC(=O)C2c3ccccc3Oc3ccccc32)ccc1O 5.77%
Cn1cc(CN2CCC(C(=O)Nc3cccc(-c4cccc(F)c4)c3)CC2)cn1 5.69%
c1ccc(NC2=NCCN2CC2CCCCCC2)cc1 7.17%
O=C(CSc1nnc(-c2cccnc2)o1)Nc1cccc(Cl)c1 4.31%
N#Cc1cccc(NC(=O)CCN2C(=O)C3CCCCC3C2=O)c1 (configuration not stated) -0.53%
O=C1NC(=O)N(c2ccc(Cl)cc2)C(=O)/C1=C/c1ccc2c(c1)CCN2Cc1ccccc1Cl 10.3%
O=C1/C(=C/c2ccc(N3CCCC3)cc2)NC(=S)N1C1CC1 27.1%
COc1ccc(NC(=O)Nc2ccc3c(c2)C(=O)N([C@H](C)CO)C[C@H](C)[C@@H](CN(C)S(C)(=O)=O)O3)cc1 11.1%
O=S(N1CCCCC1)C12CC3CC(CC(C3)C1)C2 (configuration not stated) -0.65%
CSC1=C(C#N)C(=O)NC(c2ccccc2O)S1 (configuration not stated) 25.9%
COc1cccc(NC2=C(C#N)C(=O)NC(c3cccc(OC)c3O)S2)c1 (configuration not stated) 36.1%
O=C(CCCN1C(=O)c2ccccc2C1=O)Nc1cccc(S(=O)(=O)NC2=NCCC2)c1 9.21%
Cc1ccc(C)c(NC(=O)COC(=O)CCC(=O)c2cccs2)c1 -3.89%
COc1cccc(CNCc2ccc(C(=O)O)cc2)c1OC 1.24%
Cc1cc(=O)oc(C)c1C(=O)NCCCN1CCN(c2ccccc2F)CC1 6.67%
CCOC(=O)c1[nH]c2ccc(C)cc2c1N=C(C)N(C)C 9.84%
CCOC(=O)c1[nH]c2ccc(C)cc2c1N=CN(CC)CC 17.7%
CCOC(=O)c1[nH]c2cc(OC)c(OC)cc2c1NC(=O)c1nonc1C 9.89%
CCOC(=O)c1[nH]c2ccc(OC)cc2c1C 7.86%
COc1ccc(NC(=O)NNC(=O)c2cc3ccccc3cc2O)cc1 11.5%

Source: PubChem BioAssay AID624330 (Southern Research Specialized Biocontainment Screening …, 2012)
